# Reference: PubChem BioAssay AID2314 (National Center for Advancing Translational Sciences (NCATS), 2010)
# Hit rate of the full screen: of about 300,000 compounds, about 37,000 (12%) were called active. Shown is part of a subset that was picked to be rich in actives. A number with no mark means an inactive call. Rule as the data show it: active = max response mostly above about 13% (no sharp cut-off); inactive = mostly below about 14%.
# Experiment: Cycloheximide Counterscreen for Small Molecule Inhibitors of Shiga Toxin; also: read at 38.3 µM for the half of the compounds with a filed dose; 0% is about no effect
# Conditions: cell reporter, cycloheximide protein synthesis inhibition counterscreen; stronger effect = higher value
row,Compound,max response
1,O=C(Nc1ccc(Cl)cn1)c1cnn2cccnc12,58.9% (active)
2,Cc1ccc(Cn2ccc(NC(=O)C3C4CCC(C4)C3C(=O)O)n2)cc1 (centres undefined),1.94%
3,CCOc1cc(NC(=S)NCc2ccco2)c(OCC)cc1NC(=O)c1ccco1,6.2%
4,O=C(/C=C/NCc1ccc(F)cc1)c1ccccc1,53.1% (active)
5,CC(=O)c1ccc(NC(=O)Cn2c(=O)oc3ccccc32)cc1,0.709%
6,Cc1cccc(N(CC(=O)Nc2ccc(-c3nc4ccc(C)cc4s3)cc2)S(C)(=O)=O)c1,43% (active)
7,Cc1nc2ccccc2c(=O)n1Cc1ccc([N+](=O)[O-])cc1,-1.56%
8,CC(CN1CCC(n2nccc2NC(=O)C2CCCC2)CC1)c1ccccc1 (centres undefined),-1.46%
9,COc1ccc2oc(=O)c(C(=O)N3CCCC3)cc2c1,-2.74%
10,C=CCOC(=O)C(=C)C,-1.88%
11,C=C(C)c1cccc(C(C)(C)NC(=O)NC2CCCC2)c1,-2.37%
12,CCOC(=O)C1=C(CSc2nnnn2C)N(C)C(=O)NC1c1ccccc1 (centres undefined),-4.86%
13,Cc1cc(C)cc(OCC(=O)NNC(=O)CCN2C(=O)c3ccccc3C2=O)c1,-0.614%
14,Cc1cc(=O)n2[nH]c(-c3sccc3-n3c(C)ccc3C)cc2n1,5.31%
15,CC(C)=CCCC1(C)C=Cc2c(ccc3c2[nH]c2cc(O)c(C)cc23)O1 (centres undefined),14% (active)
16,Cc1ccc(OCC(=O)Nc2nnc(-c3ccco3)s2)cc1,-1.91%
17,C=CCNC(=O)c1cc2nc(C3CC3)cc(C(F)F)n2n1,11.1%
18,COc1cccc(OCCCN2CCCCCC2)c1,10.5%
19,COc1ccc(C(=O)COC(=O)CNC(=O)c2cccs2)cc1Br,-4.46%
20,NC(=O)c1c(NC(=O)CSc2nnc(-c3ccco3)n2N)sc2c1CCCC2,5.01%
21,O=C(Oc1ccc(Br)cc1C(=S)N1CCOCC1)c1cccc([N+](=O)[O-])c1,-2.16%
22,O=C(NCc1ccco1)c1cc2sccc2n1Cc1ccc(F)cc1,45.3% (active)
23,CC(NC(=O)Nc1cccc([N+](=O)[O-])c1)c1ccc2c(c1)OCO2 (centres undefined),-0.734%
24,COc1cccc(NC(=O)c2ccccc2SC)c1,2.56%

row,Compound,max response
1,CN1CCN(CCCCOc2ccccc2-c2ccccc2)CC1,-2.52%
2,Cc1cc(OCCCCOc2ccc(C#N)cc2)ccc1[N+](=O)[O-],-6.16%
3,NS(=O)(=O)c1ccc(CNC(=O)c2cnccn2)cc1,-2.6%
4,O=S(=O)(c1cccc(-c2cn3ccccc3n2)c1)N1CCCC1,13.9%
5,Cn1cccc1C(=O)N1CCc2ccccc2C1,15.5% (active)
6,O=C(NCc1ccccc1)c1onc(CSc2nc3ccccc3[nH]2)c1C(=O)NCc1ccccc1,-0.0609%
7,Cn1c(C(=O)OC(C(=O)NC2CCCCC2)c2ccccn2)cc2sccc21 (centres undefined),-2.24%
8,CCNS(=O)(=O)c1ccc(NC(=O)c2cncc(Br)c2)cc1,-2.2%
9,Clc1ccc(-c2cc(C3CCNCC3)[nH]n2)c(Cl)c1,9.48%
10,COc1ccc(NS(=O)(=O)c2ccc(F)cc2F)cn1,-4.72%
11,Cc1ccccc1OCC(=O)Nc1nnc(S(=O)(=O)N2CCCC2)s1,1.8%
12,Cc1cc(C(=O)N/N=C/c2ccccn2)c2ccccc2n1,-8.99%
13,Cc1ccc(NS(=O)(=O)c2c(C)[nH]c(C)c2C(=O)N2CCCCC2)c(C)c1,18%
14,CCOC(=O)N1CCN(c2cc(C)c([N+](=O)[O-])cc2F)CC1,16.3%
15,CC1CCC2(CC1)NC(=O)N(Cc1nnc(-c3cccs3)o1)C2=O (centres undefined),7.72%
16,CN(C)c1nnnn1-c1ccc(Cl)cc1,-4.44%
17,O=C1OCCN1C(=O)[C@H]1[C@H](c2ccc(F)cc2)C(c2ccccc2)=NN1c1ccc(Br)cc1,5.32%
18,C=CCn1c(SCc2ccc(C(=O)NCCO)cc2)nc2ccccc2c1=O,0.679%
19,Cc1ccc(N(C(=O)c2ccc(S(=O)(=O)N(C)C)cc2)C2C=CS(=O)(=O)C2)cc1 (centres undefined),-2.02%
20,COCCOC(=O)c1sc(=S)n(CCOC)c1N,-1.77%
21,Cn1c(=O)c2c(nc(N/N=C/c3cccs3)n2Cc2ccc(Br)cc2)n(C)c1=O,10.1%
22,CNC(=O)c1[nH]cnc1C(=O)N[C@@H](CC(C)C)C(=O)OC(C)(C)C,-1.12%
23,O=C(CN1CCN(c2ccc(F)cc2)CC1)Nc1ccccc1,-1.97%
24,O=C(CSc1nnc(-c2ccccc2O)o1)NC1CCCCC1,-5.38%

row,Compound,max response
1,CCCC(=O)Nc1ccc2c(c1)nc1n2CCSC1,24.1% (active)
2,O=[N+]([O-])c1ccc2[nH]c3c(c2c1)CCCC3O (centres undefined),-4.82%
3,Nc1cccc2c1C(=O)N(Cc1nnc(-c3ccccc3Br)o1)C2=O,12.5%
4,O=C(Nc1ccc(N2CCOCC2)cc1)c1ccc(-c2ccccc2[N+](=O)[O-])o1,21.5%
5,CCOC(=O)c1cc(S(=O)(=O)NCCc2ccc(OC)c(OC)c2)cn1C,-2.67%
6,CC1(C)c2[nH]c3ccccc3c2C[C@H]2C(=O)N(N)CC(=O)N21,-5.11%
7,CSc1ccccc1OCc1cc(C(=O)N2C[C@H]3CC[C@H]2C3)no1,45.3% (active)
8,O=C(NNC(=O)C1CCCC1)c1ccc(F)cc1,-5.73%
9,Cn1nc([N+](=O)[O-])nc1Sc1ccc(C(C)(C)C)cc1,-3.02%
10,Cc1nc2cc(NC(=O)NCc3ccccc3)ccc2o1,21.4% (active)
11,CC1CC(C)CN(c2ccc(S(=O)(=O)N3CCOCC3)cc2)C1 (centres undefined),7.13%
12,CCOc1cccc(NC(=O)Cn2nc(-c3ccc4c(c3)OCCO4)ccc2=O)c1,-1.26%
13,O=C(c1cc(Cl)cc(Cl)c1)N1CCC(=O)N(C(COCc2ccccc2)Cc2ccccc2)CC1 (centres undefined),-1.19%
14,COc1cc(/C=C2/C(=O)NN(c3cccc(Cl)c3)C2=O)cc(Br)c1O,0.32%
15,C[C@@H]1C[C@@H]2O[C@H]2/C=C\C=C\C(=O)Cc2c(Cl)c(O)cc(O)c2C(=O)O1,8.16% (active)
16,CCOc1ccc(N/C=C/C(=O)c2ccccc2)cc1,38.2% (active)
17,N#Cc1ccc(C(=O)Nc2nc(-c3cccs3)c(C(=O)C(F)(F)F)s2)cc1,0.458%
18,COc1ccc(C(=O)CCc2ccccc2O)c(OC)c1,32.7% (active)
19,Cc1n[nH]c(=S)n1/N=C/c1ccc(Br)o1,-1.34%
20,Cc1ccc(C)c(NC(=O)NNC(=O)c2ccc3ccccc3c2O)c1,3.4%
21,O=C(O)c1ccc(OCC2CCCO2)cc1 (centres undefined),-2.17%
22,CCOC(=O)c1c(C)[nH]c(C2=NNC(=NC(C)COC)SC2)c1C (centres undefined),42.6% (active)
23,O=C(Nc1ccnn1C1CCN(Cc2cccc(OCCO)c2)CC1)C1CCCC1,-3.51%
24,Cc1ccc2ccc3c(c2n1)NS(=O)(=O)c1ccccc1-3,9.31%

row,Compound,max response
1,Cc1nn(-c2ccccc2)c(=O)c2noc(C)c12,-1.05%
2,N#C/C(=C(/O)Cc1cccc2ccccc12)c1nc2ccccc2s1,-8.33%
3,S=C1NC(c2ccccc2)=NCN1c1ccc(Br)cc1,11.3%
4,Cc1ccc(SCC(=O)c2sc(-c3ccccc3)nc2C)cc1,-0.538%
5,CC/C(O)=C1\C(=O)CC(C)(C)CC1=NCCc1nc2ccccc2[nH]1,6.92%
6,COc1cc(NC(=S)N2CCCC(C)C2)cc(OC)c1OC (centres undefined),-2.44%
7,O=C(CCCc1ccccc1)NCc1ccccc1,28.4% (active)
8,COc1ccc(F)cc1C(=O)C1CCCN(C(=O)CCc2ccccn2)C1 (centres undefined),7.94%
9,Cc1ccc(Cc2cnc(NC(=O)/C(C#N)=C/c3ccc(-c4cccc([N+](=O)[O-])c4)o3)s2)cc1,-0.479%
10,COc1ccc(N2CCN(C(=O)CSc3nc4cc(OC)c(OC)cc4cc3C#N)CC2)cc1,2.1%
11,Cc1cc(Oc2ccccc2)nc(N2CCOCC2)n1,11.6%
12,CC(C)(C)c1ccc(C(=O)N2CCC(C(=O)N3CCCCC3)CC2)cc1,-2.39%
13,O=C(c1noc2c1CCCC2)N1CCc2ccccc2C1,40.9% (active)
14,CCOC(=O)c1sc2nc(SC)nc(-c3ccccc3)c2c1N,-2.15%
15,COc1ccc(Cn2c(=S)[nH]c3cc(C(=O)N4CCCCC4)ccc3c2=O)cc1,-3.34%
16,O=C(N/N=C/c1ccccn1)c1cccnc1,17.5% (active)
17,Cc1cc(=O)oc2c3c(cc(OCC(=O)NCc4ccccn4)c12)OC(C)(C)CC3,-2.86%
18,COc1ccc(NC(=O)N2CCC3(CC2)OCCO3)c(OC)c1,0.567%
19,CC1=C(C(=O)OC2CCCCC2)C(c2ccccc2F)NC(=O)N1 (centres undefined),13.8%
20,CCOc1cccc(/C=C/c2ccc3ccccc3n2)c1OC(C)=O,25.2% (active)
21,COc1cc(-c2c(-c3ccc4c(c3)OCO4)noc2C)ccc1F,31.7% (active)
22,COC(=O)c1nc(NC(=O)c2ccc(F)cc2)n[nH]1,-1.65%
